Assay results from PubChem BioAssay (NCI).
Compounds without any hit were thinned out: in the full panel of roughly 83,000, 20% have a hit.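 The test compound was applied at a single concentration to cells in 96-well plates for 48 hours, and percent growth was recorded.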 A number with no mark means an inactive call. Active and inactive are the calls of the source. The calls were made as follows: active = growth percent below 10; inactive = the rest.

Tested on: HL-60(TB) leukemia
Assay: NCI-60 one-dose screen, 48 h (100 = growth as untreated, 0 = no growth, -100 = all killed)
Conditions: 10 µM unless noted

| Structure (SMILES) | growth |
| --- | --- |
| CC(C)C(C)(C)c1ccc(O)cc1 | 104% |
| C#CC[C@@H]1C[C@]2(C)[C@H]3CC[C@@H]4[C@H]5C(C(=C)C)CC[C@]5(C(=O)NCCCCCCCCN)CC[C@@]4(C)[C@]3(C)CC[C@H]2C(C)(C)[C@H]1OC(C)=O (stereo not given in full) | 22% |
| COc1cc(C(=O)/C=C/c2cccc(Nc3ccnc4cc(Cl)ccc34)c2)cc(OC)c1OC | 5.47% (active) |
| CCCC(F)C(=O)O (stereo not given) | 97.3% |
| C=C(C)[C@H]1CC/C(C)=C/CC[C@]2(C)O[C@H]2CC/C(C=O)=C\C1O (stereo not given in full) | 253% |
| COc1ccc(Nc2ncc(Br)c(NCCCNC(=O)C3CCCC3)n2)cc1 | 17% |
| COc1ccc(CCc2nc3cc(-c4c(C)noc4C)ccc3n2CCN2CCOCC2)cc1 | 5.97% (active) |
| COc1cc(C(=O)/C=C/c2c(C(F)(F)F)nc3sccn23)cc(OC)c1OC | -20% (active) |
| Cc1c(O)c(=O)ccn1C1CCC(CC2CCC(n3ccc(=O)c(O)c3C)CC2)CC1 (stereo not given) | -0.371% (active) |
| CCn1c(=O)c(C(=O)NCCCO)c(O)c2ccccc21 | 90.5% |
| COc1ccc(-c2[nH]ncc2/C=C/c2cc(C(F)(F)F)[nH]c(=O)n2)cc1 | 92% |
| CCCCC(CCCCCC(CCCC)NCc1ccc2c(c1)OCO2)NCc1ccc2c(c1)OCO2 (stereo not given) | -76.6% (active) |
| Cc1cc2c(cc1C)[n+](Cc1ccc3ccccc3c1)cn2Cc1ccc2ccccc2c1 | -60% (active) |
| Cc1oc2nc[nH]c(=O)c2c1C(=O)/C=C/c1ccc(Cl)cc1Cl | 7.83% (active) |
| CCCCNC(=O)NS(=O)(=O)Cc1ccccc1 | 88.1% |
| COc1ccc(-c2cc(-c3cc(OC)c(OC)c(OC)c3)c(C#N)c(=O)n2CCCCC(=O)O)cc1 | 103% |
| O=[N+]([O-])c1ccc(-c2cc3c(Nc4ccc(Cl)c(C(F)(F)F)c4)ncnc3s2)cc1 | -41.3% (active) |
| COc1ccc2cc(C(=O)N3CCC([C@@H](C)C(=O)NCc4ccc5c(c4)OCO5)CC3)[nH]c2c1 | 91% [50 µM] |
| CCCCC(=O)Nc1nc2ccc(SCCC)cc2s1 | 19.5% |
| C=C[C@H]1C[C@@H]2C[C@@H]3[C@H]4C/C=C\C(=O)NCCCC5NC(=O)C(=C(O)/C=C/[C@@H]4CC(=O)[C@H]3[C@@H]2[C@H]1C)C5=O (stereo not given in full) | -76.5% (active) |
| Clc1ccc(/C=C2\CCCC3C2=Nc2ccccc2NC3c2ccc(Cl)cc2)cc1 (stereo not given) | 73.9% |
| O=C1COCCN1c1ccc(Nc2nc(Cl)nc(N3CCOCC3)n2)cc1 | 90.5% |
| CN(C)c1ccc(-c2ccc3c(c2)c(-c2ccccc2)nc(=O)n3C)cn1 | 43.5% |
| CC(=O)O[C@H]1CC2CCC3C(CC[C@@]4(C)C3C[C@H]([N+]3(C)CCCCC3)[C@@H]4OC(C)=O)[C@@]2(C)C[C@@H]1N1CCCCC1 (stereo not given in full) | 107% |
| COC(=O)/C=C1\SC(=Nc2cccc(OC)c2)N(CCc2c[nH]c3ccccc23)C1=O | 22.2% |
